Measured values reported in PubChem BioAssay (NCATS).
Unmarked numbers belong to inactive results. Records with an inconclusive call do not appear. A call without a number means that no potency is given here. The source made the active and inactive calls. Unless noted, calls come from the whole dose curve; as a rule, active = well fitted curve in the direction sought with a large enough effect; inconclusive = small, poorly fitted or top-dose-only effect, or another doubt; inactive = no such curve, though single readings can be large; an effect the other way counts as inactive or inconclusive.

What was measured:
[1] = NS1 protein of Zika virus - qHTS assay to identify small molecule inhibitors in human HEK 293 cells (AID 1347053); note: nearly all actives have a fitted effect of over 55% in size
How it was run: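 Compound-treated (1 h pre-infection) HEK 293 cells infected with ZIKV MR766, MOI = 0.5; after 24 h at 37 C, NS1 read by TR-FRET; data normalized to uninfected and infected controls.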

[2] = target: T1, Tyrosine-protein phosphatase non-receptor type substrate 1 (Homo sapiens) + Leukocyte surface antigen CD47 (Homo sapiens) (UniProt P78324+Q08722); assay: CD47-SIRPalpha protein protein interaction - LANCE assay qHTS validation (AID 1347057; active = well fitted curve in the direction sought with a large enough effect in the signal ratio, with a control signal flat, not every such curve was filed as active; the % refers to the signal ratio)
T1 sequence (P78324 whole entry, looked up, the tested form may be a part): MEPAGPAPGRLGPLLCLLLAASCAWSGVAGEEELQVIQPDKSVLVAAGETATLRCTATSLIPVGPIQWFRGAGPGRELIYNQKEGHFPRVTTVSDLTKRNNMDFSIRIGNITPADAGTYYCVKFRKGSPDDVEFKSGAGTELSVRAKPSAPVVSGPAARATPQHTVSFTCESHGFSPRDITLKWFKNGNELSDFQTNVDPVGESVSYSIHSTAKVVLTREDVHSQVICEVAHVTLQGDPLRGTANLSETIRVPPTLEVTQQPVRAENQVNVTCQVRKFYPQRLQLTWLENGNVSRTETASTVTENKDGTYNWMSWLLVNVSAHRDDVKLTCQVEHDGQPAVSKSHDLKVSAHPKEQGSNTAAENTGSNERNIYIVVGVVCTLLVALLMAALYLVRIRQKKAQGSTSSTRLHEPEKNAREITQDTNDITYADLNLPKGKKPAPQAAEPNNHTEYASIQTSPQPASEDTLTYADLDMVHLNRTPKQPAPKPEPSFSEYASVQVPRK
T1 sequence (Q08722 whole entry, looked up, the tested form may be a part): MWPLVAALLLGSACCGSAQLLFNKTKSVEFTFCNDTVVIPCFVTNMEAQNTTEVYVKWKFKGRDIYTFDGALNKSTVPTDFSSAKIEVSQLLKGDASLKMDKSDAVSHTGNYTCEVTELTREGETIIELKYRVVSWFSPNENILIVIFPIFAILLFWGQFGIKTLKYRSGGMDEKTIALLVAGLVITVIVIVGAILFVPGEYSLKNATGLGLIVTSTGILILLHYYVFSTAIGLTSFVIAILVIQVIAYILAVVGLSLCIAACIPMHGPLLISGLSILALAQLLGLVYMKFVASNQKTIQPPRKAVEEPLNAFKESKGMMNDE
How it was run: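 Inhibition of soluble CD47/SIRPalpha ectodomain association by titrated compounds, measured as 665/615 nm time-resolved FRET ratio after sequential 30 min room-temperature incubations.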

[3] = target: T1, Tyrosine-protein phosphatase non-receptor type substrate 1 (Homo sapiens) + Leukocyte surface antigen CD47 (Homo sapiens); assay: CD47-SIRPalpha protein protein interaction - HTRF assay qHTS validation (AID 1347058; active = well fitted curve in the direction sought with a large enough effect in the signal ratio, not every such curve was filed as active; the % refers to the signal ratio)
How it was run: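 Soluble extracellular domains (6His-CD47, Avi-tag-biotinylated SIRPalpha) in PBS pH 7.4 with 0.05% IGEPAL CA-630. Compounds were preincubated 30 min at RT with CD47 and anti-His-Eu, then SIRPalpha and SAV-XL665 were added. TR-FRET 665/615 ratio.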

[4] = target: T1, Tyrosine-protein phosphatase non-receptor type substrate 1 (Homo sapiens) + Leukocyte surface antigen CD47 (Homo sapiens); assay: CD47-SIRPalpha protein protein interaction - Alpha assay qHTS validation (AID 1347059);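 note: bead proximity luminescence from CD47 binding SIRPalpha after compound preincubation with SIRPalpha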
How it was run: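 AlphaScreen signal between CD47-His (12.5 nM) and biotin-SIRPalpha (25 nM) soluble extracellular domains, bead-captured via Ni-NTA and streptavidin. Compounds, in 7-point titrations, met SIRPalpha 30 min before CD47; PBS pH 7.4 with 0.05% IGEPAL.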

[5] = target: Parathyroid hormone/parathyroid hormone-related peptide receptor (Homo sapiens) (UniProt Q03431); assay: qHTS for PTHR1 Agonists: Optimization Screen against the NCGC LOPAC library (AID 1347079);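 note: GloSensor cAMP luminescence in HEK-293 GP2 cells expressing human PTHR1 with IBMX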; note: potency is the fitted concentration of half-maximal effect
Parathyroid hormone/parathyroid hormone-related peptide receptor (Homo sapiens), sequence (Q03431 whole entry, looked up): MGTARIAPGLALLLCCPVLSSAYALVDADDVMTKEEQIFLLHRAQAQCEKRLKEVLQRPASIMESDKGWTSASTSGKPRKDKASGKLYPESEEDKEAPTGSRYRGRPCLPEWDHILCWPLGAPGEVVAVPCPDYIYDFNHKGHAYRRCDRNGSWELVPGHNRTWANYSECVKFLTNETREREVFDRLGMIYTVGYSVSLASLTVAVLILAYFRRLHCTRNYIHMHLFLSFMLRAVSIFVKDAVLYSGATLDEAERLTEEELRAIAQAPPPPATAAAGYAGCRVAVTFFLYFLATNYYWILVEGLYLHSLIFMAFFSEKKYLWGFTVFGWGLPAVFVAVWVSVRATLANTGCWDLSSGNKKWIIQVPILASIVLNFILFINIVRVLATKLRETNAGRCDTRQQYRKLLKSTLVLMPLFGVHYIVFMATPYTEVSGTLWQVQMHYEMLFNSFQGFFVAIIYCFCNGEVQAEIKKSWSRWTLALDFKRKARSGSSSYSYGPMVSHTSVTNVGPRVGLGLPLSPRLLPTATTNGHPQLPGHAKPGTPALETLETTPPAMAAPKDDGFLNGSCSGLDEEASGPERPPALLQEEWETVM
How it was run: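 Signal increase flags agonism. GP2 cells, derived from HEK-293, express human PTHR1 and a GloSensor cAMP construct.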

[6] = target: N-terminal Xaa-Pro-Lys N-methyltransferase 1 (Homo sapiens) (UniProt Q9BV86); assay: qHTS Assay for Inhibitors of N-terminal methyltransferase 1 (NTMT1): LOPAC validation of the NTMT1 SAHH-coupled ThioGlo3 Assay (AID 1347143);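 note: SAH from peptide methylation measured as thiol fluorescence via SAHH coupling and ThioGlo3; nearly all actives have a fitted effect of over 70% in size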; note: potency is the fitted concentration of half-maximal effect
N-terminal Xaa-Pro-Lys N-methyltransferase 1 (Homo sapiens), sequence (Q9BV86 whole entry, looked up): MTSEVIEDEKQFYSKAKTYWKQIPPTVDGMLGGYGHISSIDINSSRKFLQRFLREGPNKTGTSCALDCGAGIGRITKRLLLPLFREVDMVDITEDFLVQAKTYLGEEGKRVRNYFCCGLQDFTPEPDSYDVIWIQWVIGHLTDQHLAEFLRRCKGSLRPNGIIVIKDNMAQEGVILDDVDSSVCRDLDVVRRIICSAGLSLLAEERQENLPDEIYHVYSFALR
How it was run: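 NTMT1 125nM + cpds (various conc.), 1 min RT; add SAM 100uM/SAHH 10uM/ThioGlo3 15uM (addition mix). SAHH-coupled thiol detection, Ex340/Em450, t0 and 30 min RT; signal normalized to background. LOPAC 1280-cpd pilot.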

[7] = system: Zika virus NS2B-NS3 protease (unlinked); assay: Optimization of GU AMC qHTS for Zika virus inhibitors: Unlinked NS2B-NS3 protease assay (AID 1347151); note: nearly all actives have a fitted effect of over 80% in size; note: potency is the fitted concentration of half-maximal effect
How it was run: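 Noncovalent complex of NS2B hydrophilic domain and NS3 protease domain, 25 nM final, in 10 mM Tris-HCl pH 8.0, 0.01% Tween 20. AMC fluorescence change over 15 min at room temperature was fitted to a 4-parameter Hill equation.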

[8] = target: Lysine-specific demethylase 5B (Homo sapiens) (UniProt Q9UGL1); assay: Optimization screen for KDM5B Histone Demethylases FDH coupled qHTS against the LOPAC library (AID 1347166); conditions: KDM5B demethylation, FDH-coupled NADH fluorescence (FDH is formaldehyde dehydrogenase); at 57.5 µM (top of the series)
Lysine-specific demethylase 5B (Homo sapiens), sequence (Q9UGL1 whole entry, looked up): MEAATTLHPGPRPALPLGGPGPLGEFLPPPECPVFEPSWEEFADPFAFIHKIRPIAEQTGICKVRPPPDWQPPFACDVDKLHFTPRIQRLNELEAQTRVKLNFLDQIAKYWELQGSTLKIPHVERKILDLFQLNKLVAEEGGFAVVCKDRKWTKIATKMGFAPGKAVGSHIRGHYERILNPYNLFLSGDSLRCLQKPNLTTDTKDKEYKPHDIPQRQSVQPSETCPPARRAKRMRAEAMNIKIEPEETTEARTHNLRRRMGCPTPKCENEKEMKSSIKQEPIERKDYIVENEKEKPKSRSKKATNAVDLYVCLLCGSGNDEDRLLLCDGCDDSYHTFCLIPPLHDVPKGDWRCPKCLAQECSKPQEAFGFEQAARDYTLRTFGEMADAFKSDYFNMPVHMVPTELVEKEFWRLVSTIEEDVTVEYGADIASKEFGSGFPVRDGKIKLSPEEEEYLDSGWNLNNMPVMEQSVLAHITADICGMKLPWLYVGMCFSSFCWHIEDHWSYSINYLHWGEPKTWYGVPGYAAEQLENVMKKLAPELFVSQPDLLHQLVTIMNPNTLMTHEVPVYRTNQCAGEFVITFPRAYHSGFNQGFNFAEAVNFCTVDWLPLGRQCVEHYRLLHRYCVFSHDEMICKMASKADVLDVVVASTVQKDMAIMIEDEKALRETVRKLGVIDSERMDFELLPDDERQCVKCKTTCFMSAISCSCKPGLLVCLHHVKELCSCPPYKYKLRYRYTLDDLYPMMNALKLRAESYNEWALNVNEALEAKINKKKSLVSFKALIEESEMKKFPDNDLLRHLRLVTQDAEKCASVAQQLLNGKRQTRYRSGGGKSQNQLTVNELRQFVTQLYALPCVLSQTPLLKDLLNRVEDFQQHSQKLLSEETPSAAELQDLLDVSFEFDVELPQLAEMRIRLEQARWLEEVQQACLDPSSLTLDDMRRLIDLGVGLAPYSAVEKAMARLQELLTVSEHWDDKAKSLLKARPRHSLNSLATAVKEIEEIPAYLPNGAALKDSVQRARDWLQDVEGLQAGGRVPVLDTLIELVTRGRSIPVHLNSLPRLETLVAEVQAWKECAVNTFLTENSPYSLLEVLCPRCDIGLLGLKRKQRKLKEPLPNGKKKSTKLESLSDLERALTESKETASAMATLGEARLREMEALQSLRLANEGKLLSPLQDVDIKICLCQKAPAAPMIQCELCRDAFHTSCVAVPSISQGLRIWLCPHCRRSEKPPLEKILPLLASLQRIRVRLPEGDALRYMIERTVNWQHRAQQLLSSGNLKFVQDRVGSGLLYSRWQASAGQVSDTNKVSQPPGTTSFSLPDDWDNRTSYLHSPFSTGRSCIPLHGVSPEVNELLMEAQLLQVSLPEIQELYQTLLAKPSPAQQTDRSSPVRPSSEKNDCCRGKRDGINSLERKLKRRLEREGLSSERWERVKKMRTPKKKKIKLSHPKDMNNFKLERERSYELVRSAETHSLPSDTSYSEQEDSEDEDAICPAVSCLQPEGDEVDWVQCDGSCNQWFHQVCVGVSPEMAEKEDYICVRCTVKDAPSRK
How it was run: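 KDM5BDeltaAP (200nM final) in 50mM HEPES pH 7.5, 0.01% Tween-20 was preincubated with compound for 10 min at room temperature. A substrate mix of 12.5uM H3K4Me3, 25uM a-ketoglutarate, ascorbate, Fe2+, NAD+ and formaldehyde dehydrogenase was then added. NADH fluorescence (340/450 nm) was read initially and after 30 min.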

NC(N)=[N+]1CCc2ccccc2C1
Potency [1]: inactive | Potency [2]: inactive | outcome [3]: inactive | Potency [4]: inactive | Potency [5]: inactive | Potency [6]: inactive | Potency [7]: inactive | activity, negative = inhibition [8]: 2.33%

C[N+](C)(C)CC=O
Potency [1]: inactive | Potency [2]: inactive | outcome [3]: inactive | Potency [4]: inactive | Potency [5]: inactive | Potency [6]: inactive | Potency [7]: inactive | activity, negative = inhibition [8]: -0.629%

N[C@H](C(=O)O)[C@H](Cc1ccccc1)C(=O)O
Potency [1]: inactive | Potency [2]: inactive | outcome [3]: inactive | Potency [4]: inactive | Potency [5]: inactive | Potency [6]: inactive | Potency [7]: inactive | activity, negative = inhibition [8]: -9.48%

COC1(C2=NCCN2)COc2ccccc2O1 (stereo not drawn)
Potency [1]: inactive | Potency [2]: inactive | outcome [3]: inactive | Potency [4]: inactive | Potency [5]: inactive | Potency [6]: inactive | Potency [7]: inactive | activity, negative = inhibition [8]: -3.68%

CN1CC(O)C(O)C(O)C1CO (stereo not drawn)
Potency [1]: inactive | Potency [2]: inactive | outcome [3]: inactive | Potency [4]: inactive | Potency [5]: inactive | Potency [6]: inactive | Potency [7]: inactive | activity, negative = inhibition [8]: -6.96%

C=C1C[C@@]23CC[C@H]4[C@@](C)(CCC[C@@]4(C)C(=O)O)[C@@H]2CC[C@]1(O)C3
Potency [1]: inactive | Potency [2]: inactive | outcome [3]: inactive | Potency [4]: inactive | Potency [5]: inactive | Potency [6]: inactive | Potency [7]: inactive | activity, negative = inhibition [8]: -2.05%

O=C(O)C1CN(CCCP(=O)(O)O)CCN1 (stereo not drawn)
Potency [1]: inactive | Potency [2]: inactive | outcome [3]: inactive | Potency [4]: inactive | Potency [5]: inactive | Potency [6]: inactive | Potency [7]: inactive | activity, negative = inhibition [8]: 0.457%

N=C(N)c1ccccc1
Potency [1]: inactive | Potency [2]: inactive | outcome [3]: inactive | Potency [4]: inactive | Potency [5]: inactive | Potency [6]: inactive | Potency [7]: inactive | activity, negative = inhibition [8]: -3.44%

O=C(c1ccc2c(c1)OCCO2)N1CCCCC1
Potency [1]: inactive | Potency [2]: inactive | outcome [3]: inactive | Potency [4]: inactive | Potency [5]: inactive | Potency [6]: inactive | Potency [7]: inactive | activity, negative = inhibition [8]: -3.79%

N=C(N)SCCN
Potency [1]: inactive | Potency [2]: inactive | outcome [3]: inactive | Potency [4]: inactive | Potency [5]: inactive | Potency [6]: inactive | Potency [7]: inactive | activity, negative = inhibition [8]: -12%

Cc1cc(Cn2cnc3c2C[C@@H](C(=O)O)N(C(=O)C(c2ccccc2)c2ccccc2)C3)ccc1N
Potency [1]: inactive | Potency [2]: inactive | outcome [3]: inactive | Potency [4]: inactive | Potency [5]: inactive | Potency [6]: inactive | Potency [7]: inactive | activity, negative = inhibition [8]: 0.747%

CC1C(=O)N(C)C(=O)c2nc[nH]c21 (stereo not drawn)
Potency [1]: inactive | Potency [2]: inactive | outcome [3]: inactive | Potency [4]: inactive | Potency [5]: inactive | Potency [6]: inactive | Potency [7]: inactive | activity, negative = inhibition [8]: -5.54%

Nc1ncnc2c1nc(Br)n2C1OC2COP(=O)(O)O[C@@H]2C1O (stereo partly drawn)
Potency [1]: inactive | Potency [2]: inactive | outcome [3]: inactive | Potency [4]: inactive | Potency [5]: inactive | Potency [6]: inactive | Potency [7]: inactive | activity, negative = inhibition [8]: -2.56%

c1ccc(C2CN3CCSC3=N2)cc1 (stereo not drawn)
Potency [1]: inactive | Potency [2]: inactive | outcome [3]: inactive | Potency [4]: inactive | Potency [5]: inactive | Potency [6]: inactive | Potency [7]: inactive | activity, negative = inhibition [8]: -3.45%

CC(=O)C(C)=O
Potency [1]: inactive | Potency [2]: inactive | outcome [3]: inactive | Potency [4]: inactive | Potency [5]: inactive | Potency [6]: inactive | Potency [7]: inactive | activity, negative = inhibition [8]: -10.5%

O=c1cc(-c2ccccc2F)[nH]c2cc3c(cc12)OCO3
Potency [1]: inactive | Potency [2]: inactive | outcome [3]: inactive | Potency [4]: inactive | Potency [5]: inactive | Potency [6]: 56.2 µM (active) | Potency [7]: 26.7 µM (active) | activity, negative = inhibition [8]: -604% (active)

Cc1nc2n(c(=O)c1CCN1CCC(c3noc4cc(F)ccc34)CC1)CCCC2O (stereo not drawn)
Potency [1]: inactive | Potency [2]: inactive | outcome [3]: inactive | Potency [4]: inactive | Potency [5]: inactive | Potency [6]: inactive | Potency [7]: inactive | activity, negative = inhibition [8]: -13.2%

Oc1ccc(Cn2cc[nH]c2=S)cc1
Potency [1]: inactive | Potency [2]: inactive | outcome [3]: inactive | Potency [4]: inactive | Potency [5]: inactive | Potency [6]: 50.1 µM (active) | Potency [7]: inactive | activity, negative = inhibition [8]: -15.9%

NC(=O)CNCCC(c1ccccc1)c1ccccc1
Potency [1]: inactive | Potency [2]: inactive | outcome [3]: inactive | Potency [4]: inactive | Potency [5]: inactive | Potency [6]: inactive | Potency [7]: inactive | activity, negative = inhibition [8]: 2.72%

Fc1ccc(CN(C2=NCCN2)c2c(Cl)cccc2Cl)cc1
Potency [1]: inactive | Potency [2]: inactive | outcome [3]: inactive | Potency [4]: inactive | Potency [5]: inactive | Potency [6]: inactive | Potency [7]: inactive | activity, negative = inhibition [8]: 2.64%

CC(N)=O
Potency [1]: inactive | Potency [2]: inactive | outcome [3]: inactive | Potency [4]: inactive | Potency [5]: inactive | Potency [6]: inactive | Potency [7]: inactive | activity, negative = inhibition [8]: -7.02%

CO/N=C(\C(=O)N[C@@H]1C(=O)N2C(C(=O)O)=C(CSc3nc(=O)c(O)nn3C)CSC12)c1csc(N)n1 (stereo partly drawn)
Potency [1]: inactive | Potency [2]: inactive | outcome [3]: inactive | Potency [4]: inactive | Potency [5]: inactive | Potency [6]: inactive | Potency [7]: inactive | activity, negative = inhibition [8]: -14.3%

NC1(C(=O)O)CCCCC1
Potency [1]: inactive | Potency [2]: inactive | outcome [3]: inactive | Potency [4]: inactive | Potency [5]: inactive | Potency [6]: inactive | Potency [7]: inactive | activity, negative = inhibition [8]: -8.23%

C[C@@H](NCCc1ccc(O)cc1)[C@@H](O)c1ccc(O)cc1
Potency [1]: inactive | Potency [2]: inactive | outcome [3]: inactive | Potency [4]: inactive | Potency [5]: 2.38 µM (active) | Potency [6]: inactive | Potency [7]: inactive | activity, negative = inhibition [8]: -4.75%

Nc1nc2c(nc(Br)n2C2OC3COP(=O)(O)O[C@@H]3C2O)c(=O)[nH]1 (stereo partly drawn)
Potency [1]: inactive | Potency [2]: inactive | outcome [3]: inactive | Potency [4]: inactive | Potency [5]: inactive | Potency [6]: inactive | Potency [7]: inactive | activity, negative = inhibition [8]: -2.81%

c1ccc2c(c1)CCC[C@H]2Nc1nc2ccccc2[nH]1
Potency [1]: inactive | Potency [2]: inactive | outcome [3]: inactive | Potency [4]: inactive | Potency [5]: inactive | Potency [6]: inactive | Potency [7]: inactive | activity, negative = inhibition [8]: -7.62%
